Records with an inconclusive call do not appear. The source made the active and inactive calls. Unless noted, the call rests on the fitted dose curve.
Assays:
[1] = qHTS assay to identify small molecule agonists of the estrogen receptor beta (ER-beta) signaling pathway - cell viability counter screen (AID 1259380; active means well fitted curve in the direction sought with a large enough effect in the repeat runs; an effect the other way counts as inactive or inconclusive; further: nearly all actives have a fitted effect of over 30% in size; further: potency means the concentration at half of the fitted maximal effect); details: ER-beta-bla HEK293T viability, CellTiter-Glo luminescence, 16 h; series mostly up to 92.4 µM
How it was run: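 Compounds dissolved in DMSO were pin-transferred onto ER-beta-UAS-bla HEK293T cells that had settled 6 hr, and exposure ran 16 hr at 37C. Following the reporter read, CellTiter-Glo luminescence after 30 min at room temperature indicated cytotoxicity.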

[2] = target: Androgen receptor (Homo sapiens) (UniProt P10275); assay: qHTS assay to identify small molecule agonists of the androgen receptor (AR) signaling pathway in the presence of an antagonist (AID 1259381); details: MDA-kb2 MMTV-luciferase, AR agonist + nilutamide, 16 h; series mostly up to 92.4 µM; further: nearly all actives have a fitted effect of over 15% in size
How it was run: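 Plated MDA-kb2 cells (3,000/well) were pre-incubated 5hr, given nilutamide (3.0uM final) or buffer, then dosed with compounds in DMSO at 15 concentrations. Luciferase activity was quantified by luminescence after 16hr at 37C.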

[3] = qHTS assay to identify small molecule agonists or antagonists of the thyroid stimulating hormone receptor (TSHR) signaling pathway - wild type cell line counter screen (AID 1259384); details: HEK293 wild type, cAMP HTRF counter-screen; series mostly up to 92.4 µM
How it was run: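 Counter screen in untransfected Hek293: compounds (15-point titration, triplicate) plus phosphodiesterase inhibitor Ro20-1724 added after 18 h plating; 30 min RT. Intracellular cAMP via competitive d2/cryptate immunoassay, 1 h incubation.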

[4] = target: Thyrotropin receptor (Homo sapiens) (UniProt P16473); assay: qHTS assay to identify small molecule antagonists of the thyroid stimulating hormone receptor (TSHR) signaling pathway (AID 1259385); details: TSHR-HEK293 cAMP HTRF, TSH-stimulated antagonist mode; series mostly up to 92.4 µM; further: nearly all actives have a fitted effect of over 20% in size; further: potency means the concentration at half of the fitted maximal effect
How it was run: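 Antagonist mode: compound-treated TSHR-expressing HEK293 cells were stimulated with 1.5 ng/mL TSH (final) in presence of Ro20-1724 for 30 min at RT. HTRF cAMP detection after 1 h; each compound tested at 15 concentrations, triplicate.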

[5] = qHTS assay to identify small molecule agonists of the estrogen receptor alpha (ER-alpha) signaling pathway in the presence of an antagonist - cell viability counter screen (AID 1259386; active means well fitted curve in the direction sought with a large enough effect in the repeat runs; an effect the other way counts as inactive or inconclusive;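 further: cells exposed to compounds for 22 h at 37 °C before the viability read; nearly all actives have a fitted effect of over 30% in size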; further: potency means the concentration at half of the fitted maximal effect); details: VM7Luc4E2 viability, CellTiter-Fluor fluorescence, 22 h; series mostly up to 92.4 µM
How it was run: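 Using estrogen-depleted VM7Luc4E2 cells, the 15-concentration compound series was applied together with 10.0nM ICI-182,780 and incubated 22hr at 37C/5% CO2. Cell viability was then scored by CellTiter-Fluor.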

[6] = target: Progesterone receptor (Homo sapiens) (UniProt P06401); assay: qHTS assay to identify small molecule agonists of the progesterone receptor (PR) signaling pathway (AID 1346784); details: PR-UAS-bla HEK293T, beta-lactamase FRET ratio, 16 h; series mostly up to 92.4 µM; further: nearly all actives have a fitted effect of over 30% in size
How it was run: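 Beta-lactamase reporter read-out: after 16 hr compound treatment at 37C and a further 2 hr at room temperature with LiveBLAzer B/G FRET substrate, fluorescence was measured in PR-UAS-bla HEK 293T cells grown in 2% charcoal-stripped serum.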

[7] = target: Progesterone receptor (Homo sapiens) (UniProt P06401); assay: qHTS assay to identify small molecule antagonists of the progesterone receptor (PR) signaling pathway (AID 1346795; active means well fitted inhibition curve with a large enough effect in the signal ratio in the repeat runs, not every such curve was filed as active; the % refers to the signal ratio; further: potency means the concentration at half of the fitted maximal effect); details: PR-UAS-bla HEK293T, beta-lactamase FRET ratio, 16 h; series mostly up to 92.4 µM
How it was run: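 Read-out is fluorescence from the LiveBLAzer B/G FRET substrate, cleaved by a UAS-controlled beta-lactamase in PR-UAS-bla HEK293T cells after 16 hr exposure to compound plus 1 nM promegestone (final), followed by 2 hr at room temperature.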

[8] = qHTS assay to identify small molecule antagonists of the estrogen receptor beta (ER-beta) signaling pathway - cell viability counter screen (AID 1259382; active means well fitted curve in the direction sought with a large enough effect in the repeat runs; an effect the other way counts as inactive or inconclusive; further: nearly all actives have a fitted effect of over 55% in size; further: potency means the concentration at half of the fitted maximal effect;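 on activity change, negative = cytotoxicity: HEK293T cells carrying ER-beta-UAS-bla reporter stimulated with estradiol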); details: ER-beta-UAS-bla HEK293T viability, CellTiter-Glo luminescence, 16 h; series mostly up to 92.4 µM
How it was run: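 CellTiter-Glo ATP luminescence measured after the LiveBLAzer read in the same wells; ER-beta-UAS-bla HEK293T cells, 16 hr compound treatment with 1nM 17-beta-estradiol agonist at 37C, 5% CO2.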

[9] = target: Estrogen receptor (Homo sapiens) (UniProt P03372); assay: qHTS assay to identify small molecule agonists of the estrogen receptor alpha (ER-alpha) signaling pathway in the presence of an antagonist (AID 1259383); details: VM7Luc4E2 cells, ERE-luciferase, +ICI-182,780, 22 h; series mostly up to 92.4 µM; further: nearly all actives have a fitted effect of over 15% in size; further: potency means the concentration at half of the fitted maximal effect; on activation: top concentration of the series differs between compounds
How it was run: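 Luminescent ERE-luciferase reporter, VM7Luc4E2 cells (endogenous ER-alpha); 10.0nM ICI-182,780 final; 15-point compound titration; 22hr at 37C; ONE-Glo, 30min RT.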

[10] = qHTS assay to identify small molecule antagonists of the progesterone receptor (PR) signaling pathway - cell viability counter screen (AID 1346798; active means well fitted curve in the direction sought with a large enough effect in the repeat runs; an effect the other way counts as inactive or inconclusive; further: nearly all actives have a fitted effect of over 50% in size; further: potency means the concentration at half of the fitted maximal effect;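 on activity change, negative = cytotoxicity: HEK293T PR-UAS-bla cells stimulated with the agonist R5020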); details: PR-UAS-bla HEK293T viability, CellTiter-Glo luminescence, 16 h; series mostly up to 92.4 µM
How it was run: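 HEK293T PR-UAS-bla, 2% charcoal-stripped FBS; 4 hr pre-plate; cpd + R5020, 16 h 37C; LiveBLAzer read first; then CellTiter-Glo 30 min RT, luminescence.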
On the % scale 0 is the no-effect control and ±100 the full control effect.

Thyrotropin receptor (Homo sapiens), sequence (P16473 whole entry, looked up): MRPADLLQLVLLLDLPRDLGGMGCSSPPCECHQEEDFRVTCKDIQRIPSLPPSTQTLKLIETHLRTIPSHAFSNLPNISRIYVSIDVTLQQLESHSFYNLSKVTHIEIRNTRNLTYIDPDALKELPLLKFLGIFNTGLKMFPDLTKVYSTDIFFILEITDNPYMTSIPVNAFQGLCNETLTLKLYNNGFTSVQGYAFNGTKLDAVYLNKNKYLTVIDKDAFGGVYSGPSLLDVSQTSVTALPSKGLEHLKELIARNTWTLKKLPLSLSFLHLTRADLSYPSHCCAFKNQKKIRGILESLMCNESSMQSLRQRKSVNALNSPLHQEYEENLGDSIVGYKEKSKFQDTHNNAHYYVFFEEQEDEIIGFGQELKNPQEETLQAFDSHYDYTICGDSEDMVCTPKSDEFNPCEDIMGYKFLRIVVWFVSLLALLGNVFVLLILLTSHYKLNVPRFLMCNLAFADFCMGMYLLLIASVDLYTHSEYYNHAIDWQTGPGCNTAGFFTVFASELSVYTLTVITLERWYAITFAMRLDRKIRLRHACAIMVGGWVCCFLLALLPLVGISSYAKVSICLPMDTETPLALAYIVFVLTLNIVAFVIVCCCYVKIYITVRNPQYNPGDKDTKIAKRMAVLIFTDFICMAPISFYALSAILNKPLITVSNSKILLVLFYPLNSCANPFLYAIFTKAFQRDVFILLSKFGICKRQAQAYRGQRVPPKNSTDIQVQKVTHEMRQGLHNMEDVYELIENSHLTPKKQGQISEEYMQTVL
Estrogen receptor (Homo sapiens), sequence (P03372 whole entry, looked up): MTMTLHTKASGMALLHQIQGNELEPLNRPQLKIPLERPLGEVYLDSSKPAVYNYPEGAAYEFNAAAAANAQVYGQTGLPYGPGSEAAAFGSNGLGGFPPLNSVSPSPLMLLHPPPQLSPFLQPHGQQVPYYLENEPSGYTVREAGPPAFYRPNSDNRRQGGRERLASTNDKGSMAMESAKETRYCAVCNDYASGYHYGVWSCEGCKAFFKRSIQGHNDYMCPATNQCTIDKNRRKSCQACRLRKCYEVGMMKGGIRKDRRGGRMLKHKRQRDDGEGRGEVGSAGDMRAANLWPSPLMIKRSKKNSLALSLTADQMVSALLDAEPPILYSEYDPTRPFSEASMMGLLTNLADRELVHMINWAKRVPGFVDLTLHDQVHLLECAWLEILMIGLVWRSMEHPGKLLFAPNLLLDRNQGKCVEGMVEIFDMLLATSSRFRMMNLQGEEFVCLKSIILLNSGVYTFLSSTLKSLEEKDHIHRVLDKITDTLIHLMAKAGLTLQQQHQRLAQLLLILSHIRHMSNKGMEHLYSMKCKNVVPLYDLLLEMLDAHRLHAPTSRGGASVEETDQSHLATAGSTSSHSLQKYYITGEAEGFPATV
Androgen receptor (Homo sapiens), sequence (P10275 whole entry, looked up): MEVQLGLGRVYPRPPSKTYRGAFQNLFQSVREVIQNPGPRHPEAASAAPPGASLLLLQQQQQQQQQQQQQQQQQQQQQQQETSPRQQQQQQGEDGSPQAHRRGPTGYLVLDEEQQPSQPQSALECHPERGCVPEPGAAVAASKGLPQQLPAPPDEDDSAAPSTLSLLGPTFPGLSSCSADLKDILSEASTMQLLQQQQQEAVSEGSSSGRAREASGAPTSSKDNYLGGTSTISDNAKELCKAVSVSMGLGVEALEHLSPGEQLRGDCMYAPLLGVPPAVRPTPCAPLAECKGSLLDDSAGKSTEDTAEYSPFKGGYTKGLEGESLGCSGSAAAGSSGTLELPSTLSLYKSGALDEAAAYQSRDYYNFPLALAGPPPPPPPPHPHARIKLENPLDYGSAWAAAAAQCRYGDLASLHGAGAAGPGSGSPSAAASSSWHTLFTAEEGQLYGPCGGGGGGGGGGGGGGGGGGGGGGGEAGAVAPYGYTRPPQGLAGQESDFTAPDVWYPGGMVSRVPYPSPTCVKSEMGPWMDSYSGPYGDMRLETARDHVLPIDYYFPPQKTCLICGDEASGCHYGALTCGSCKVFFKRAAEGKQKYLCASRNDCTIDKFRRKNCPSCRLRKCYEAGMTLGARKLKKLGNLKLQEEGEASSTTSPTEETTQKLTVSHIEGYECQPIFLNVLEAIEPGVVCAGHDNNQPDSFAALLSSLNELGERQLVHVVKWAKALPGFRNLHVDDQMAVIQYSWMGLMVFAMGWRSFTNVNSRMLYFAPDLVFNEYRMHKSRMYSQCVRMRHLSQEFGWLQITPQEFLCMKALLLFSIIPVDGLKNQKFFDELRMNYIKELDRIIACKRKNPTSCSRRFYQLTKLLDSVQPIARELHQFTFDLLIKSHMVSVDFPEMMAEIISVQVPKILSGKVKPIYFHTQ
Progesterone receptor (Homo sapiens), sequence (P06401 whole entry, looked up): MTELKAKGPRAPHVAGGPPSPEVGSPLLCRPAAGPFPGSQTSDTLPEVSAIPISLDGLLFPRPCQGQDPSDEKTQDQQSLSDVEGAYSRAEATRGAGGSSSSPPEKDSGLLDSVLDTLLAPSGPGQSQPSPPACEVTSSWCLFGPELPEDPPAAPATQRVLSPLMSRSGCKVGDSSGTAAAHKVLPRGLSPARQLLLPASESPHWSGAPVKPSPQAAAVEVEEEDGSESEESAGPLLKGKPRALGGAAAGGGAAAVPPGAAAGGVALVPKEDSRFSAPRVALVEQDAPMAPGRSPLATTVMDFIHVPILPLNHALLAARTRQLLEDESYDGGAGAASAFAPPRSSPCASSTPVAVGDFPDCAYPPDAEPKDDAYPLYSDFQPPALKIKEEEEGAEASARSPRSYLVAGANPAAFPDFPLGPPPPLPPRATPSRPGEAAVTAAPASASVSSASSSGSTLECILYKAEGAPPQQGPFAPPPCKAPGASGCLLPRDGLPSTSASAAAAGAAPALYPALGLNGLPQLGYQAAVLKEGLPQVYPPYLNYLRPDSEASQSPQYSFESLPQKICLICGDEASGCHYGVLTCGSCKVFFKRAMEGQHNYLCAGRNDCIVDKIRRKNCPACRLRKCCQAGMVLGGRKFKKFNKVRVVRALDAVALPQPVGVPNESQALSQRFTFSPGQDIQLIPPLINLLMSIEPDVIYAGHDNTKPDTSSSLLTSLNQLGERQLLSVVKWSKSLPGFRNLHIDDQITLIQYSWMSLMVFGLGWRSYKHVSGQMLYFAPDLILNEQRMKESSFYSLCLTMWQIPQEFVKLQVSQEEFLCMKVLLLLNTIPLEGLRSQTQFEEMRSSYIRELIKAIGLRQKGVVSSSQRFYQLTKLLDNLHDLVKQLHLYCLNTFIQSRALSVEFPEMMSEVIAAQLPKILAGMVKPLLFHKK

CCCCCCCCCCCCS(=O)(=O)Cl
active: Potency [1] 14.6 µM
inactive: activation [2] 1.48% [at 19 µM] | cAMP activity change [3] 2.12% [at 18.9 µM, hits give high values] | activity change, negative = inhibition [4] -1.01% [at 19 µM] | activity change, negative = cytotoxicity [5] -0.178% [at 19 µM] | activation [6] -0.481% [at 19 µM] | activity change, negative = inhibition [7] -1.09% [at 18.9 µM]

Nc1ccc(F)c([N+](=O)[O-])c1
inactive: Potency [1] | Potency [8] | Potency [9] | Potency [3] | Potency [4] | Potency [5] | outcome [6] | Potency [7]

CN1CCN(CCCN2c3ccccc3Sc3ccc(Cl)cc32)CC1
active: Potency [1] 21.1 µM | Potency [8] 13.3 µM | Potency [4] 26.6 µM | Potency [10] 21.1 µM
inactive: Potency [9] | Potency [3] | outcome [6]

Cc1ccc2nc(-c3ccc(N)cc3)sc2c1S(=O)(=O)O
inactive: Potency [1] | Potency [8] | Potency [9] | Potency [3] | Potency [4] | Potency [5] | Potency [10]

O=C1OC(=O)c2cc(-c3ccc4c(c3)C(=O)OC4=O)ccc21
inactive: Potency [1] | Potency [8] | Potency [9] | Potency [3] | Potency [4] | Potency [5] | outcome [6] | Potency [7] | Potency [10]

CC(O)(c1ccc(Cl)cc1)c1ccc(Cl)cc1
inactive: Potency [1] | Potency [8] | Potency [9] | Potency [3] | Potency [4] | Potency [5] | outcome [6]

COc1cc(OC)nc(NC(=O)NS(=O)(=O)Nc2ccccc2C(=O)N(C)C)n1
inactive: Potency [1] | Potency [8] | Potency [9] | Potency [3] | Potency [4] | Potency [5] | outcome [6] | Potency [7]

O=C(NCc1ncc(C(F)(F)F)cc1Cl)c1c(Cl)cccc1Cl
inactive: Potency [2] | Potency [9] | Potency [3] | Potency [5] | outcome [6]
active: Potency [1] 43.3 µM | Potency [7] 24.3 µM

CCCC(C)C=O (centres undefined)
inactive: Potency [1] | Potency [8] | Potency [9] | Potency [3] | Potency [4] | Potency [5] | outcome [6] | Potency [7] | Potency [10]

CC1(C)[C@H]2CC[C@]1(C)C(=O)C2
inactive: Potency [1] | Potency [8] | Potency [9] | Potency [3] | Potency [4] | Potency [5] | outcome [6]

CCNc1nc(NC(C)(C)C)nc(OC)n1
inactive: Potency [1] | Potency [8] | Potency [9] | Potency [3] | Potency [4] | Potency [5] | outcome [6] | Potency [7]

C=C(C)CCO
inactive: Potency [1] | Potency [8] | Potency [9] | Potency [3] | Potency [4] | Potency [5] | outcome [6] | Potency [7] | Potency [10]

[Cl][Dy]([Cl])[Cl]
inactive: Potency [1] | Potency [8] | Potency [9] | Potency [3] | Potency [4] | outcome [6]

O=C(CCN1CCC(c2ccccc2)C1)c1ccc2c(c1)OCCO2 (centres undefined)
inactive: Potency [1] | Potency [8] | Potency [9] | Potency [3] | Potency [4] | Potency [5] | Potency [7] | Potency [10]

C1CCSC1
inactive: Potency [1] | Potency [8] | Potency [9] | Potency [3] | Potency [4] | Potency [5] | outcome [6] | Potency [7] | Potency [10]

COc1cc(/C=C/C(=O)CC(=O)/C=C/c2ccc(O)c(OC)c2)ccc1O
inactive: Potency [2] | Potency [9] | Potency [3]
active: Potency [1] 69 µM

C=C1C(CCl)(CCl)C2(Cl)C(Cl)C(Cl)C1(Cl)C2(Cl)Cl (centres undefined)
active: Potency [1] 48 µM | Potency [10] 67.8 µM
inactive: Potency [2] | Potency [3] | Potency [4]

Cc1ccc(C=O)cc1
inactive: Potency [1] | Potency [8] | Potency [9] | Potency [3] | Potency [4] | Potency [5] | outcome [6] | Potency [7] | Potency [10]

CC(c1cc(C(C)(C)C)cc(C(C)(C)C)c1O)c1cc(C(C)(C)C)cc(C(C)(C)C)c1O
inactive: Potency [1] | Potency [8] | Potency [9] | Potency [3] | Potency [4] | Potency [5] | outcome [6] | Potency [7] | Potency [10]

O=C(O)C[C@H](O)C[C@H](O)/C=C/c1c(C2CC2)nc2ccccc2c1-c1ccc(F)cc1
inactive: activation [2] -0.267% [at 19 µM] | activation [9] -0.342% [at 19 µM] | cAMP activity change [3] -3.96% [at 18.9 µM, hits give high values] | activity change, negative = inhibition [4] 1.31% [at 19 µM] | activity change, negative = cytotoxicity [5] 8.43% [at 19 µM] | activation [6] -0.575% [at 19 µM]
active: Potency [1] 3.26 µM

Cn1ccnc1
inactive: Potency [1] | Potency [8] | Potency [9] | Potency [3] | Potency [4] | Potency [5] | outcome [6] | Potency [7]

CO[Si](OC)(c1ccccc1)c1ccccc1
inactive: Potency [1] | Potency [8] | Potency [9] | Potency [3] | Potency [4] | outcome [6]

CC1CCC(C(C)(C)O)CC1 (centres undefined)
inactive: Potency [1] | Potency [2] | Potency [8] | Potency [5] | outcome [6] | Potency [10]

CCN(CC)c1ccc(N=Nc2ccccc2)cc1
inactive: Potency [3] | Potency [10]
active: Potency [1] 17.2 µM | Potency [8] 30.6 µM | Potency [9] 0.193 µM | Potency [4] 68.6 µM | Potency [5] 30.6 µM | Potency [7] 19.3 µM

CN1CCN(c2ccccc2/C=C2\SCCN(c3ccc(Cl)c(Cl)c3)C2=O)CC1
active: Potency [1] 30.6 µM | Potency [8] 61.1 µM | Potency [5] 68.6 µM
inactive: Potency [9] | Potency [3]

CCCCCCCCCCCC(=O)Cl
active: Potency [1] 34.4 µM
inactive: Potency [9] | Potency [3] | Potency [4] | Potency [5] | outcome [6] | Potency [7] | Potency [10]

CCCCCCCCCCCCN1CCCC1=O
active: Potency [1] 48.6 µM | Potency [8] 54.5 µM | Potency [7] 48.6 µM
inactive: Potency [9] | Potency [3] | outcome [6]

CC(C)=CCC[C@H](C)CC=O
inactive: Potency [1] | Potency [8] | Potency [3] | Potency [4] | Potency [5] | outcome [6] | Potency [7]

[Cl][Eu]([Cl])[Cl]
inactive: Potency [1] | Potency [8] | Potency [9] | outcome [6]

Nc1cccnc1N
inactive: Potency [1] | Potency [8] | Potency [9] | Potency [3] | outcome [6] | Potency [7]

CC(=O)Nc1ccc(N=Nc2cc(C)ccc2O)cc1
inactive: Potency [1] | Potency [8] | Potency [9] | outcome [6]
active: Potency [5] 15.4 µM | Potency [7] 48.6 µM

SC1CCCCC1
inactive: Potency [1] | Potency [8] | Potency [3] | Potency [4] | Potency [5] | outcome [6]

NCc1ccco1
inactive: Potency [1] | Potency [8] | Potency [3] | Potency [4] | Potency [5] | outcome [6] | Potency [7] | Potency [10]

Reference: PubChem BioAssay (Tox21)
